In all, about 96,000 compounds went through this assay and about 20,000 (21%) were called active. Not all results are given here. Unmarked numbers belong to inactive results.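 The calls were made as follows: active = CYP2C19 inhibition above a set limit at 5 µM in the primary screen (cut at about 50% in these data); inactive = the rest.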
These compounds were tested against Cytochrome P450 2C19 (Homo sapiens) (UniProt P33261) (assay: blockers of cytochrome P450 2C19 activity – biochemical, luminescence, ADME assay, primary screen (AID 778;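 also: plate controls were negative control wells for no effect and 2.5 mM tranylcypromine positive control for full effect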)). Conditions: CYP2C19 Supersomes, luciferin-H EGE luminescence, 30 min; at 5 µM; hits give high values.
Cytochrome P450 2C19 (Homo sapiens), sequence (P33261 whole entry, looked up): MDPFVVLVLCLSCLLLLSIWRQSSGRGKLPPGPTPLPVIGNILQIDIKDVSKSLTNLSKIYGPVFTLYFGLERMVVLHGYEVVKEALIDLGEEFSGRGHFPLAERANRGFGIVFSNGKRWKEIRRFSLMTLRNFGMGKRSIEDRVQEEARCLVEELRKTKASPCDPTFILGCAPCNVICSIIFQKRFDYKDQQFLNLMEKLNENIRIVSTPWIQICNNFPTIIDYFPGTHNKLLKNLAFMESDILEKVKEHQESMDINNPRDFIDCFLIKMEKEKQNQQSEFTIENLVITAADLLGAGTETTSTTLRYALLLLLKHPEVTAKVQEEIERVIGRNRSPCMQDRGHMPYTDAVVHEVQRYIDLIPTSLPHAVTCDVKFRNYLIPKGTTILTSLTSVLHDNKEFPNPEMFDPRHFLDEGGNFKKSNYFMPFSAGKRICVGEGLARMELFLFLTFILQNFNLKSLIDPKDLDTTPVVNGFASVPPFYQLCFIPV
In the case of `CCCCNCc1ccc(SC)cc1`, the inhibition is reported as 69.4% (active). `CCC(C)(NC(=O)c1ccccn1)C(=O)NC1CCCCC1` (stereo not given) showed an inhibition of 17.6%. In the case of `CCCn1c(SCC(=O)N2CCc3ccccc32)nnc1-c1ccncc1`, the inhibition is reported as 83.8% (active). `CCCn1c(SCC(=O)Nc2c(C)cccc2C)nnc1C(C)C` showed an inhibition of 24.4%. With `COC(=O)CSc1nc(C2CC2)nc2ccccc12` the inhibition was 63.2% (active). `CCC(=O)NC(NCC1CCCO1)C(Cl)(Cl)Cl` (stereo not given) gave an inhibition of 8.6%. Compound `CNC(=O)n1ccc(C(=O)N2CCCCC2)n1` has an inhibition of -16.6%. For `CCOc1ccccc1Oc1cn[nH]c1-c1ccc(OC)cc1O`, the inhibition was 100% (active). For `CCOC(=O)CSc1nc2c(c(=O)n(Cc3ccccc3Cl)c(=O)n2C)n1C`, the inhibition was -6%. Compound `COC(=O)c1ccc(CSc2nc3cc(Cl)ccc3o2)cc1` has an inhibition of -5.7%. With `Cc1ccc(F)cc1NC(=O)c1ccc2c(c1)OCO2` the inhibition was 33.3%. For `CC(C)C(=O)NC(=S)Nc1ccccc1F`, the inhibition was 25.4%. `O=C(Cn1nnc(-c2ccccc2)n1)NCc1ccccc1` gave an inhibition of 45.4%. `CCOC(=O)C1(C(F)(F)F)N=C(N(C)C)OC(N(C)C)=N1` was tested, and the inhibition was -7.2%. `CCCc1cc(=O)[nH]c(SCC(=O)OCc2ccccc2)n1` was tested, and the inhibition was 55% (active). In the case of `O=C1CSC(c2cccc(F)c2)N1c1ccccc1F` (stereo not given), the inhibition is reported as 32.9%. `CC(C)CC(=O)N/C(N)=N/c1nc2ccccc2s1` was tested, and the inhibition was 36.7%. `O=c1[nH]c(=O)n(Cc2ccco2)c2c1C(C(F)(F)F)(C(F)(F)F)N=C(c1ccco1)N2` was tested, and the inhibition was -12.6%. In the case of `COCCCNC(NC(=O)c1ccc(C)cc1)C(Cl)(Cl)Cl` (stereo not given), the inhibition is reported as 24.3%. `COC(=O)c1cc(S(=O)(=O)NC2CCN(Cc3ccccc3)CC2)cn1C` gave an inhibition of 0.8%. With `C#CCN1C(=O)C(O)(CC(=O)c2cc(OC)ccc2OC)c2ccccc21` (stereo not given) the inhibition was 51.5% (active). `O=C1c2ccccc2C(=O)N1CCCc1nc(-c2ccccc2)no1` was tested, and the inhibition was 9.5%. With `COc1ccc(CC(=O)c2ccc(O)cc2O)cc1OC` the inhibition was 88% (active). In the case of `Cc1nn(-c2ccccc2)c2[nH]c(C(F)(F)F)cc(=O)c12`, the inhibition is reported as -2.2%. Compound `O=C(O)CCC(=O)N(Cc1cccs1)Cc1cccs1` has an inhibition of -5.7%. With `CCOC(=O)CSc1nnc(CNc2nc(-c3ccccc3)cs2)n1C` the inhibition was 35%. For `CCOC(=O)c1sc(NC(=O)c2cc(S(=O)(=O)N3CCOCC3)ccc2C)nc1C`, the inhibition was 35.4%. Work on `CN(C)CCCNC(=O)c1ccc2[nH]c3ccccc3c2c1` yielded an inhibition of 10.5%. With `CCOc1ccc(S(=O)(=O)n2ccnc2)c2ccccc12` the inhibition was 66.5% (active). Compound `O=C(c1ccc(O)cc1)c1ccc(C(=O)O)c(C(=O)O)c1` has an inhibition of -0.1%. Compound `CCc1nnc(NS(=O)(=O)c2ccc(N=Cc3c(C)[nH]n(-c4ccc(C)cc4)c3=O)cc2)s1` has an inhibition of -2.3%. `Cc1ccc(-c2nc3ccccc3[nH]2)cc1N` gave an inhibition of 47%. `O=C(NCCN=C1NS(=O)(=O)c2ccccc21)c1ccc(S(=O)(=O)N2CCOCC2)cc1` showed an inhibition of -2%. `Nn1c(SCC(=O)NC2CCCC2)nnc1-c1ccccc1F` showed an inhibition of 21.3%. `CCOC(=O)c1c(NC(=S)Nc2ccccc2)sc2c1CCN(C)C2` gave an inhibition of 26.5%. `Fc1ccccc1/C=C1\CCCC2=C1Nc1ncnn1C2c1ccccc1F` (stereo not given) was tested, and the inhibition was 45.3%. `CC1(C)CC(CC(=O)O)C(=O)O1` (stereo not given) showed an inhibition of -11.1%. Compound `Brc1ccc(/C=N/N2CCN(C3c4ccccc4-c4ccccc43)CC2)s1` has an inhibition of 11.5%. `CCN(c1ccccc1)S(=O)(=O)c1ccc(NC(=O)C(C)(C)C)cc1` gave an inhibition of 9.3%. Compound `CN(C)CCCNc1c2c(c(C#N)c3nc4ccccc4n13)CCC2` has an inhibition of 0%. `Cn1cnc2c1c(=O)n(Cc1c(Cl)cccc1Cl)c(=O)n2C` was tested, and the inhibition was 49.5%. With `Cc1ccnc(N2CCN(C(=O)CSc3nc4ccccc4nc3N3CCCCC3)CC2)c1` the inhibition was 79.1% (active). For `O=C(c1ccccc1Oc1ccccc1)N1CCN(c2ccc(F)cc2)CC1`, the inhibition was 87.1% (active). Work on `Cc1cc(C)c(C#N)c(SCc2ccccc2C(=O)O)n1` yielded an inhibition of -6%. With `Cc1ccc(C(=O)CSc2nc3ccccc3c(=O)n2N)o1` the inhibition was 33.5%. Compound `CCC(=O)c1ccc(OCC(O)CN2CCN(c3cccc(C(F)(F)F)c3)CC2)cc1` (stereo not given) has an inhibition of 25.5%. `Brc1cnc(N2CCCC2)nc1N1CCCCC1` gave an inhibition of 1.7%. `O=C(N/N=C/c1ccc(O)c(O)c1)C1c2ccccc2Oc2ccccc21` gave an inhibition of -4.1%. Compound `C/C(=C\C(=O)c1ccc(Br)cc1)N1CCCCC1` has an inhibition of 7.2%. With `CCOc1ccccc1Nc1nnc(SCc2ccc(C(=O)OC)o2)s1` the inhibition was 43%. For `Oc1c(C(c2cccs2)N2CCN(c3ccc(F)cc3)CC2)sc2ncnn12` (stereo not given), the inhibition was 87.6% (active). Compound `Cc1cc2cc3c(cc2nc1SCC(=O)Nc1c(C)cccc1C)CCC3` has an inhibition of 15.7%. In the case of `CCOc1ccc(Nc2nc(Cc3nnc(SCC(=O)NC4CCCC4)n3C)cs2)cc1`, the inhibition is reported as 53.4% (active). Work on `CC1(C)Cc2ccccc2-c2nc(CN3CCOCC3)[nH]c(=O)c21` yielded an inhibition of 9.2%. `CS(=O)(=O)c1ccc2nc(NC(=O)CN3CCCCCC3)sc2c1` gave an inhibition of -6%. With `COC(=O)c1ccc(C2C(Oc3ccccc3C)C(=O)N2CCc2ccc(OC)c(OC)c2)cc1` (stereo not given) the inhibition was 65.2% (active). `CCOP1(=O)C=C(C(C)(C)C)OC1c1ccc(F)cc1` (stereo not given) showed an inhibition of 15.6%. With `Cc1ccc(-c2nc(COC(=O)c3c(C)noc3C)cs2)cc1` the inhibition was 54% (active). `COc1cc2c(cc1OC)C(c1ccncc1)CC(=O)N2` (stereo not given) was tested, and the inhibition was 16.4%. For `CCn1c(=N)c(C(=O)NCCCOC)cc2c(=O)n3cccc(C)c3nc21`, the inhibition was -9.8%. `Cc1cccc(OCc2nnc(SCn3nnc4ccccc4c3=O)o2)c1` showed an inhibition of 31.6%. For `CCOC(=O)C(C)Sc1nc2ccccc2c(=O)n1CC1CCCCC1` (stereo not given), the inhibition was 71.3% (active). `O=C(Nc1ccc(-c2nnc(-c3ccccc3)o2)cc1)C1CCCO1` (stereo not given) showed an inhibition of 17.1%. In the case of `CCN(CC)C(=O)CCC(=O)Nc1ccc(C(=O)OC)cc1`, the inhibition is reported as 33.7%. For `Cc1ccc(Nc2nc(-c3sc(NC(=O)c4ccccc4)nc3C)cs2)cc1`, the inhibition was 17.1%. In the case of `CC(=O)c1c(N2CCOCC2)nc(=S)n(Cc2ccccc2)c1C`, the inhibition is reported as 12.8%. For `CCC(=O)Nc1ccc(C(=O)Nc2ccc3c(c2)C(=O)N(CC2CCCO2)C3=O)cc1` (stereo not given), the inhibition was -1%. Work on `Cc1oc(-c2cccc(Cl)c2)[n+]([O-])c1C` yielded an inhibition of -4.8%. With `O=C(Nc1ccccc1)N1CCN(Cc2ccccc2)CC1` the inhibition was 76.7% (active). `COc1ccc(CCN2CNc3c(c(=O)n(C)c(=O)n3C)C2)cc1OC` gave an inhibition of -22.1%. `CCOC(=O)C1CN(S(=O)(=O)c2ccc(F)cc2)C1` was tested, and the inhibition was 43.8%. Compound `CC(Nc1nc(N2CCCC2)nc2ccccc12)c1ccccc1` (stereo not given) has an inhibition of 15.5%. `Cc1nn(-c2ncc(C(F)(F)F)cc2Cl)c(=O)n1-c1ccccc1` showed an inhibition of 23.9%. With `CCCc1nc2ccccc2c(C(=O)OCc2nnc(-c3cc(OC)c(OC)c(OC)c3)o2)c1CC` the inhibition was 69.1% (active). `Cc1nnc(NC(=O)CCCOc2ccccc2)s1` gave an inhibition of 24.7%. Compound `Cc1cnc(NC(=O)CSc2c(Cl)cccc2Cl)s1` has an inhibition of -7.1%. With `COc1ccc(-c2nnn(Cc3nc(N)nc(N4CCCCC4)n3)n2)cc1` the inhibition was 65.2% (active). `CCSC1=C(C#N)C(=O)n2c1cc1c2CCCC1` was tested, and the inhibition was 10.1%. `O=C(CN1CCOCC1)N1CCCc2c1c(=O)oc1ccc(OCc3ccccc3)cc21` gave an inhibition of 29.5%. Work on `Cc1ccc(S(=O)(=O)NCC(=O)N2CCN(c3ccccn3)CC2)cc1` yielded an inhibition of -1.8%. `CCOC(=O)N1CCC(NC(=O)C(C)n2c3ccccc3c3cnn(C)c(=O)c32)CC1` (stereo not given) was tested, and the inhibition was 5.1%. For `COCCCNC(=O)CN1CCN(Cc2ccccc2Cl)C1=O`, the inhibition was -10.8%. `O=C(c1ccc(Cl)cc1)c1cnc(Nc2ccccc2)s1` gave an inhibition of -10.7%. `CCc1ccccc1NC(=O)c1cccs1` showed an inhibition of -1%. In the case of `CCc1c(C)nc(N2CCN(Cc3ccccc3)CC2)[nH]c1=O`, the inhibition is reported as 2.4%. With `COc1cc(/C=C2/C(=O)ON=C2C)ccc1OCc1ccccc1F` the inhibition was 17.5%. `CCn1c(NC(=O)c2ccccc2)c(-c2cccs2)c(=O)c2ccccc21` gave an inhibition of -4.5%. `O=C(CN1CCN(C(=O)c2cccc(F)c2)CC1)Nc1ccccc1F` was tested, and the inhibition was 42.8%. `O=C(NCCCN1CCN(Cc2ccccc2)CC1)C1CCN(S(=O)(=O)N2CCCC2)CC1` was tested, and the inhibition was -1.9%. In the case of `O=C(Oc1ccc2c(c1)CCC2)N1CCOCC1`, the inhibition is reported as 11.1%. `O=C(c1c(Cl)nc2sccn12)N1CCCc2ccccc21` was tested, and the inhibition was 91.5% (active). For `COc1ccc(-c2cc(C(F)(F)F)nc(S(C)(=O)=O)n2)cc1OC`, the inhibition was 12.6%. Work on `CCCOc1ccc(N2C(=O)CC(N(CCc3ccc(S(N)(=O)=O)cc3)C(C)=O)C2=O)cc1` (stereo not given) yielded an inhibition of -16.6%. In the case of `COc1ccc(S(=O)(=O)NC2(C(F)(F)F)N=C3SCCN3C2=O)cc1` (stereo not given), the inhibition is reported as -1.5%. For `CN(C)S(=O)(=O)c1ccc(Oc2ccc(S(=O)(=O)N(C)C)cc2)cc1`, the inhibition was 19.7%. Work on `COc1ccc(Cl)cc1C(=O)NCc1cn(C)nc1C` yielded an inhibition of 10.4%. `CCOC(=O)c1sc(NC(=O)CSc2nc(C)cc(C(F)(F)F)n2)c(C#N)c1C` was tested, and the inhibition was 19.8%. Work on `CCCOC(=O)Cc1c(O)c2ccccc2[nH]c1=O` yielded an inhibition of -12.3%. Work on `COc1ccc(-c2csc(N3CCN(Cc4ccc5c(c4)OCO5)CC3)n2)cc1` yielded an inhibition of -20.9%. `Cc1cccc(OCc2nnc(SCC(=O)N3CCN(C(=O)c4ccco4)CC3)n2C)c1C` gave an inhibition of 1.1%.
